IL-1B inflam inh: qHTS for Inhibitors of Inflammasome Signaling: IL-1-beta AlphaLISA Primary Screen. THP-1 LPS/ATP IL-1B secretion, AlphaLISA, 16 h; stronger effect = lower value. 360,000 tested, 4.7% active. AID 743279, 2014. activity change, % at 57.5 µM; in the data active = activity change below about -50%; inconclusive = mostly about -30% to -49%; note: % is set by controls: 0 for no effect and ±100 for the full control effect
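Secreted IL-1B measured by AlphaLISA bead assay after 16 h compound exposure of THP-1 cells; compounds (final up to 57.5 uM) added 1 h before LPS (250 ng/mL) and ATP (1.25 mM) stimulation; lower signal means less secretion.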
TDP1 cell noCPT: qHTS for Inhibitors of human tyrosyl-DNA phosphodiesterase 1 (TDP1): qHTS in cells in absence of CPT | DT40 Tdp1-/- hTDP1 cells, no CPT, ATP luminescence, 48 h | Potency, µM (top dose mostly 46.2 µM), for the others: at the top dose activity change, negative = growth inhibition, hits mostly inhibitors | 420,000 tested, 15% active | AID 686978, 2013; note: potency is the fitted concentration of half-maximal effect; % is set by controls: 0 for no effect and ±100 for the full control effect; nearly all actives have a fitted effect of over 55% in size
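Chicken DT40 Tdp1-/- cells stably complemented with human TDP1 were seeded at 400 cells/well with DMSO in place of 20 nM camptothecin. After compound pinning, cells grew at least 48 hr at 37 °C; viability read by CellTiter-Glo luminescence.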
SW480 rerep: A quantitative high throughput screen for small molecules that induce DNA re-replication in SW480 colon adenocarcinoma cells | AID 624297, 2012 | SW480 DNA re-replication, Hoechst DNA content imaging, 48 h | Potency, µM (top dose mostly 46.1 µM), for the others: at the highest dose re-replication activation, hits mostly activators | 340,000 tested, 1.8% active; note: potency is the fitted concentration of half-maximal effect; % of control where 0% means no effect; nearly all actives have a fitted effect of over 55% in size
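DNA re-replication was detected as more nuclei of elevated Hoechst intensity after 48 hr exposure to compound (23 nL pinned per well of 250 cells).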
DT40 TDP1 CPT: qHTS for Inhibitors of human tyrosyl-DNA phosphodiesterase 1 (TDP1): qHTS in cells in presence of CPT; 420,000 tested, 12% active; Potency, µM (series often up to 46.2 µM), without a hit: at the top dose activity change, negative = growth inhibition, hits mostly inhibitors; chicken DT40 Tdp1-/-;hTDP1 cells + 20 nM CPT, ATP luminescence, 48 h; note: potency is the fitted concentration of half-maximal effect; % is set by controls: 0 for no effect and ±100 for the full control effect; nearly all actives have a fitted effect of over 55% in size
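Chicken DT40 Tdp1-/- cells complemented with human TDP1, 400 cells/well, exposed to compounds plus 20 nM camptothecin for at least 48 h at 37 C; viability read as ATP content by CellTiter-Glo luminescence.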
MCF10A rerep: A quantitative high throughput screen for small molecules that induce DNA re-replication in MCF 10a normal breast cells. Potency, µM (titrated, usually from 46.1 µM), without a hit: at the highest dose activity, positive = re-replication, most hits filed as activators. MCF 10A DNA re-replication, Hoechst nuclear intensity, 48 h. AID 624296, 2012. 350,000 tested, 2.9% active; note: potency is the fitted concentration of half-maximal effect; % of control where 0% means no effect; nearly all actives have a fitted effect of over 50% in size
BCR signal inh: qHTS Assay to Find Inhibitors of Chronic Active B-Cell Receptor Signaling; Potency, µM (titrated, usually from 46.1 µM), for inactives: at the highest dose activity change, negative = inhibition, most hits filed as inhibitors; ABC-DLBCL IkBa-CBG/CBR reporter, luminescence ratio, 4 h; 340,000 tested, 0.05% active; active = well fitted inhibition curve with a large enough effect in the signal ratio, with a control signal flat, not every such curve was filed as active; inconclusive = small, poorly fitted or top-dose-only effect, or effect the other way, or a change in a side signal; the % refers to the signal ratio;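 note: potency is the fitted concentration of half-maximal effect; plate controls were basal doxycycline-induced cells for no effect and cells given 10 µM MG132 for full effect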
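Doxycycline induced both beetle luciferases in TMD8 lymphoma cells; IKK-driven degradation limits the IkappaBalpha-fused green signal, while red luminescence normalises for cell number and nonspecific effects. Compounds tested up to 46 uM, 4 hrs.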
The depositor's hits bear a star; u = inconclusive; x = not tested or not shown; [ ] = dose if it differs, or a comment. Hits are enriched below; roughly 19% of the tested compounds scored in any of these assays. Unless noted, calls come from the whole dose curve; as a rule, active = well fitted curve in the direction sought with a large enough effect; inconclusive = small, poorly fitted or top-dose-only effect, or another doubt; inactive = no such curve, though single readings can be large; an effect the other way counts as inactive or inconclusive.

SMILES | IL-1B inflam inh | TDP1 cell noCPT | SW480 rerep | DT40 TDP1 CPT | MCF10A rerep | BCR signal inh
O=c1c2cc(N3CCOCC3)ccc2[nH]c(=S)n1CCCN1CCCCC1 | -15.9 | 3.0% | -5.1% | 6.4% | 0.3% | u
COc1ccc(/C=C/C(=O)N2CCc3c(cnc(C)c3CNS(=O)(=O)c3cccs3)C2)cc1 | x | u | x | 0.2%[9.04 µM] | x | x
O=c1c2cc(N3CCOCC3)ccc2[nH]c(=S)n1Cc1cccc(Cl)c1 | 20.6 | u | 118.5% | 20.6µM* | u | 5.0%
Cc1ccc(NC(=O)Cn2cnc3c(NCc4ccccc4)ncnc32)cc1C | 28.0 | -6.8% | 1.2% | -8.3% | 7.5% | u
COc1ccc(C(=O)Nc2cccc(NC(=O)c3cccs3)c2)cc1OC | u | 13µM* | 2.1% | 14.6µM* | u | u
Cc1ccccc1CN1CCN(CC(=O)NCc2ccccc2Cl)C1=O | x | -20.7% | x | 0.6% | x | -0.8%
Cc1ccc(NC(=O)CSCC(=O)N(C)CC(=O)Nc2c(C)cccc2C)cc1 | 4.7 | -7.8% | x | -3.8% | x | x
CCCC1C(=O)N(c2ccccc2)C1c1ccccc1 (configuration not stated) | -11.5 | -16.0% | -6.4% | 1.4% | -15.4% | -10.7%
Cc1cc(C)cc(C(O)c2ncc(-c3ccc4ccccc4c3)[nH]2)c1 (configuration not stated) | 13.6 | u | x | 23.1µM* | x | x
C[C@H]1CN([C@@H](C)CO)C(=O)CCCn2cc(nn2)CO[C@@H]1CN(C)S(C)(=O)=O | -28.0 | -14.4% | x | 23.1% | x | x
COc1ccc(CNc2nc3ccccc3n2Cc2ccccc2)cc1OC | u | 18.4µM* | -2.2% | u | 19.3% | 10.1%
Cc1ccc(F)c(S(=O)(=O)NC(=O)C2(C)CCN2C(=O)CCc2ccccc2)c1 (configuration not stated) | 12.8 | -9.2% | x | -11.9% | x | x
CCOc1ccc(-n2cc(-c3ccc(OC)c(OC)c3)[nH]c2=S)cc1 | -9.6 | u | -9.9% | -106.8% | 3.8% | -1.9%
CNCC(=O)N[C@@H](CCCN=C(N)N)C(=O)N[C@H](C(=O)N[C@@H](Cc1ccc(O)cc1)C(=O)N[C@H](C(=O)N[C@@H](Cc1cnc[nH]1)C(=O)N1CCC[C@H]1C(=O)N[C@@H](C)C(=O)O)C(C)C)C(C)C | x | 6.8% | x | -9.9% | x | x
Cc1cc2c(cc1C)-c1nnnn1C(N1CCC(Cc3ccccc3)CC1)C(=O)N2 (configuration not stated) | -0.7 | 9.2µM* | x | 14.6µM* | x | x
Cc1ccc(S(=O)(=O)NCC(=O)OCC(=O)c2c(N)n(C)c(=O)n(C)c2=O)cc1 | 4.2 | -17.2% | x | u | -0.9% | 0.4%
C=C1C(=O)O[C@H]2[C@H]1[C@H](OC(=O)/C(C)=C\C)C[C@]1(CO1)[C@@H]1[C@H](OC(C)=O)C=C(C)[C@]21O | -103.9* | 13µM* | u | 11.6µM* | 3.26µM* | x
Cc1cc(=O)oc2cc(Oc3ncccc3[N+](=O)[O-])ccc12 | 2.7 | -9.0% | -1.8% | 23.2% | -4.7% | 2.3%
COc1ccc(CNC(=O)c2cnc3sc(N4CCOCC4)nn3c2=O)cc1 | x | -24.2% | x | -10.1% | x | x
CCOC(=O)c1cccc(Nc2ncnc3ccccc23)c1 | -9.5 | 13µM* | -2.9% | u | -1.0% | u
CN(C)c1ccc(-c2ccnc3c2CC(C)(C(=O)Nc2ccc(Cl)c(C(F)(F)F)c2)O3)cc1 (configuration not stated) | -20.3 | 5.17µM* | x | u | x | x
CCCOC(=O)c1ccc(Cl)c(NC(=O)c2cccnc2)c1 | x | x | x | x | x | -21.8%
COc1ccccc1C(CNC(=O)c1cccc(S(=O)(=O)N2c3ccccc3CC2C)c1)N(C)C (configuration not stated) | -53.9* | 14.6µM* | 204.9% | u | u | x
CN(c1ccccc1)S(=O)(=O)c1cccc(NC(=O)CN2C(=O)NC3(CCCC3)C2=O)c1 | -0.5 | u | 21.0% | u | 3.5% | -0.2%
O=C(NC1CCCCC1)C(c1ccco1)N(CCc1ccccc1)C(=O)C(F)(F)F (configuration not stated) | 17.4 | 23.1µM* | 1.4% | 23.1µM* | 1.7% | u
SMILES | IL-1B inflam inh | TDP1 cell noCPT | SW480 rerep | DT40 TDP1 CPT | MCF10A rerep | BCR signal inh
COc1cccc(/C=C/C(=O)c2c(O)cc(C)oc2=O)c1O | -80.7* | u | 18.7% | u | u | u
COc1ccccc1C1CC(c2ccc(NS(C)(=O)=O)cc2)=NN1S(=O)(=O)c1ccccc1 (configuration not stated) | u | -12.4% | u | -13.0% | 12.6% | -1.7%
Cc1ccc(S(=O)(=O)CC(=O)Nc2ccc(S(=O)(=O)Nc3onc(C)c3C)cc2)cc1 | 27.2 | -1.0% | 10.3µM* | 4.7% | -1.5% | 0.0%
COc1ccc(-c2nc(C(=O)NCCCN3CCOCC3)cc3c2[nH]c2ccccc23)cc1OC | -24.0 | 3.66µM* | u | 13µM* | u | u
O=C(NN1c2ccccc2CCc2ccccc21)c1ccccc1Br | 7.5 | u | 0.9% | 20.6µM* | 9.2% | 1.8%
COc1cc(C(CC(=O)NCc2ccccc2)N2Cc3ccccc3C2=O)cc(OC)c1OC (configuration not stated) | x | -29.0% | x | -20.9% | x | x
CCc1cccc(C)c1NC(=O)c1cc(S(=O)(=O)N2CCOCC2)cn1C | x | 8.4% | x | -13.4% | x | x
COc1cccc(Nc2ncc3nc(-c4ccc(Cl)cc4)c(=O)n(C4CC4)c3n2)c1 | x | -0.8% | x | -18.9% | x | x
COc1ccc(CCNC(=O)Cn2ccc3cc(S(=O)(=O)N4CCCC4)ccc32)cc1OC | -1.8 | 1.2% | 17.1% | 0.3% | -10.7% | -0.9%
CC(C)(C)c1ccc(NC(=O)COC(=O)C2(C)CC2(Cl)Cl)cc1 (configuration not stated) | -6.7 | 23.1µM* | u | u | 14.5% | u
COc1ccc(C(C)NC(=O)c2ccccc2Cl)cc1OC (configuration not stated) | -5.8 | -22.7% | -85.3% | -13.2% | -5.5% | 4.6%
CCc1nc2c(OCCOc3ccc(F)cc3)cccn2c1N(C)C(=O)c1ccc(OC)cc1 | -23.6 | u | x | u | x | x
CCCNC(=O)C1(C)CCN(C(=O)COc2ccc(C(C)(C)C)cc2)C1 (configuration not stated) | 0.0 | -27.0% | x | -19.0% | x | x
